# Screens: PubChem BioAssay, National Center for Advancing Translational Sciences (NCATS)
# In the library only some 7.4% were active in any assay of this set; here they are far more common.
# Rab9 prom act = Rab9 promoter activation; 320,000 tested, 2.8% active; Huh7 Rab9 promoter-luciferase reporter, luminescence, 24 h; AID 485297; Potency, µM (doses to about 9.22 µM), without a hit: at the top dose activation, negative = inhibition, hits mostly activators; also: % of control where 0% means no effect; nearly all actives have a fitted effect of over 60% in size
#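 Stable Rab9-luc Huh7, 1500 cells/well, 2 h settle; cmpd in DMSO, 24 h, 37 °C/5% CO2; luciferase reagent 10 min RT; luminescence.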
# FLuc counter = inhibits or activates purified firefly luciferase, miR-21 counter-screen; P08659; purified FLuc, Km substrates, luminescence inhibition; Potency, µM (titrated, usually from 57.5 µM), for inactives: at the highest dose activity change, negative = inhibition, hits mostly inhibitors; 360,000 tested, 6.9% active; AID 588342;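 also: plate controls were vehicle for no effect and reference inhibitor for full effect; nearly all actives have a fitted effect of over 55% in size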
# Target sequence (P08659 whole entry, looked up): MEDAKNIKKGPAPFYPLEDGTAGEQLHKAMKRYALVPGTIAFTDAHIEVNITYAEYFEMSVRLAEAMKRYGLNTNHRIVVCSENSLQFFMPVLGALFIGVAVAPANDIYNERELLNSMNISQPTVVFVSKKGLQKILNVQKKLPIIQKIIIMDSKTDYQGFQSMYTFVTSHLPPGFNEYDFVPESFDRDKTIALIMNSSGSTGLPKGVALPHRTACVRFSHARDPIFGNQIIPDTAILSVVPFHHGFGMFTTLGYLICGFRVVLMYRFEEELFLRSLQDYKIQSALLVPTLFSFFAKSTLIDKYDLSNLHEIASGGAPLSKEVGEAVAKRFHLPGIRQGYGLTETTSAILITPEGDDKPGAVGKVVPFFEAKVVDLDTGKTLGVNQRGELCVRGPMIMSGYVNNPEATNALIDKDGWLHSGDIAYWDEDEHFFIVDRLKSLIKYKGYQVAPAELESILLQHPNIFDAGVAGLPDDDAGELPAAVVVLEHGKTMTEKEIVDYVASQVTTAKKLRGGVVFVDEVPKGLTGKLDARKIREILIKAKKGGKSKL
#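 Biochemical qHTS of compounds, final roughly 60 µM downward over six points, against 10 nM purified firefly luciferase using Km concentrations of substrates (10 uM D-luciferin, 10 uM ATP) in Tris acetate pH 7.5 buffer; luminescence output.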
# SMN2 splice up = SMN2 splice variant enhancement; HEK293 SMN2-luciferase splicing reporter, luminescence, 30-36 h; Potency, µM (top dose mostly 46.1 µM), without a hit: at the highest dose activity change, positive = activation, actives largely listed as activators; 210,000 tested, 2.8% active; AID 1458; also: % of control where 0% means no effect; nearly all actives have a fitted effect of over 55% in size
#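 qHTS luciferase splicing reporter: luminescence rises when SMN2 exon 7 is included in transfected HEK293 cells. Compound exposure lasted 30-36 h at 37C, with 4.5 mM final sodium butyrate as control, followed by a ONE-Glo read.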
# Luc counter = Kinase-Glo luciferase inhibition (counter-screen); Kinase-Glo luciferase, ATP luminescence, 8 min; Potency, µM (series often up to 38.3 µM), for the others: top-dose activity change, negative = inhibition, most hits filed as inhibitors; 200,000 tested, 0.28% active; Q27757; also: % is scaled to controls: 0 for no effect and ±100 for the full control effect; nearly all actives have a fitted effect of over 60% in size
#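 Inhibition of Kinase-Glo luciferase light generation was assessed at 10 uM ATP in pH 7.2 imidazole buffer, with luminescence measured after eight minutes at ambient temperature.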
# NPC1 promoter act = NPC1 promoter activation; Huh7 NPC1 promoter luciferase reporter, 24 h; Potency, µM (doses to about 9.22 µM), inactives show at the top dose activation, usual class: activators; 320,000 tested, 2.4% active; AID 485313; also: % of control where 0% means no effect; nearly all actives have a fitted effect of over 60% in size
#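 Readout is luciferase luminescence, reflecting NPC1 promoter activation in stably transfected Huh7 cells after 24 h compound exposure at 37 °C in reduced-serum medium with 10% FBS.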
# ELG1 genotox = genotoxicity induction in ELG1-luciferase HEK293T cells. 330,000 tested, 1.3% active. HEK293T ELG1-luciferase reporter, luminescence, 16 h. Potency, µM (highest dose often 46 µM), for inactives: at the highest dose activity change, positive = activation, most hits filed as activators; also: % of control where 0% means no effect; nearly all actives have a fitted effect of over 60% in size
#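 Genotoxicity was scored as increased ELG1-luciferase reporter signal, measured by ONE-Glo luminescence (30 min, room temperature). Compound or vehicle exposure of the HEK293T reporter cells lasted 16 hr at 37°C.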
# Starred values were filed as active, the others as inactive; u = inconclusive; x = not tested or not shown; [ ] = remark or other dose. Calls follow the shape of the dose curve; as a rule, active = well fitted curve in the direction sought with a large enough effect; inconclusive = small, poorly fitted or top-dose-only effect, or another doubt; inactive = no such curve, though single readings can be large; an effect the other way counts as inactive or inconclusive. Potency is read from the fitted curve at half-maximal effect.
SMILES,Rab9 prom act,FLuc counter,SMN2 splice up,Luc counter,NPC1 promoter act,ELG1 genotox
COc1ccc2nc3oc(C(=O)N(C)c4ccc(Cl)cc4)cc3cc2c1,x,6.7%,14.3%,x,x,x
Cc1cc(C)c2nc(-n3nc(C)cc3N)cc(C)c2c1,u,1.2µM*,11.2µM*,-0.3%,12.5%,u
Cc1cc(/C=C(/C#N)c2nc3ccccc3[nH]2)c(C)n1-c1cc(C(=O)O)cc(C(=O)O)c1,-11.7%,16.9µM*,-4.6%,3.3%,-1.2%,-1.6%
COc1ccccc1NC(=O)Nc1nc(CC(=O)Nc2cccc(F)c2)cs1,7.5%,16.9µM*,x,x,-5.7%,-9.0%
COc1ccc(NC(=O)c2ccc(Cc3ccc(C)cc3)o2)cc1,7.8%,15.1µM*,-16.9%,0.8%,8.0%,0.0%
COc1ccc(-n2nc([N+](=O)[O-])c(=NCCc3ccc(Cl)cc3)n2O)cc1,7.9%,0.5%,u,2.4%,3.6%,-1.0%
Cc1ccccc1NC(=O)c1cc2ccccn2n1,1.41µM*,3.38µM*,x,x,3.55µM*,u
Cc1ccc(C(=O)CNc2ccc(Br)cc2)cc1,14.5%,-19.4%,4.7%,0.8%,20.3%,13.1%
O=[N+]([O-])c1cc(N=Nc2ccc3ccccc3c2)ccc1O,2µM*,3.38µM*,x,x,2.24µM*,u
Cc1ccc(-n2c(C)cc(/C=C3/SC(=O)N(CC(=O)N4CCOCC4)C3=O)c2C)nc1,u,1.51µM*,x,x,u,u
COc1ccc(-n2nc(C(=O)NCC(=O)N3CCCCCC3)c3ccccc3c2=O)c(OC)c1,14.4%,2.39µM*,x,x,11.5%,u
O=C(c1ccc2ccccc2n1)N1CCN(Cc2c(F)cccc2Cl)CC1,-3.6%,-1.0%,x,x,0.2%,-7.9%
O=[N+]([O-])c1cccnc1NCCc1ccccc1,3.16µM*,10.7µM*,x,x,u,u
COc1cc(C(=O)N/N=C/c2cccc(Oc3ccccc3)c2)ccc1O,4.4%,16.9µM*,x,x,-4.3%,4.8%
CC(=O)Nc1cccc(/C(C)=N/NC(=O)c2ccc3c(c2)OCO3)c1,u,6.01µM*,11.2µM*,-1.9%,28.1%,u
O=C(c1cccc(Cl)c1)N1CCC(c2nc3c(nnn3Cc3ccc(F)cc3F)c(=O)[nH]2)CC1,x,-7.5%,-16.6%,x,x,x
COc1cccc(/C=C2\SC(=O)N(CCC(=O)NCCCn3ccnc3)C2=O)c1,-3.1%,u,x,x,-5.6%,-1.0%[9.26 µM]
O=C(Nc1ccc(NC(=O)C2CCCCC2)nc1)c1ccccn1,3.55µM*,16.9µM*,22.4µM*,-29.6%,u,u
COc1cccc(/C=C2\SC(=S)N(C(C(=O)O)c3ccccc3)C2=O)c1OC (stereo not given),-4.4%,u,x,x,0.1%,-0.1%
c1ccc(C2=NNC(=NCc3ccc4c(c3)OCO4)SC2)cc1,u,26.9µM*,x,x,u,12.8%
COc1ccccc1CN1CCCC2(CCN(C(=O)c3ccncc3)CC2)C1,x,x,-18.6%,-2.7%,x,x
CCOC(=O)/C(=N\Nc1ncnc2ccccc12)c1ccc(OC)cc1,3.16µM*,5.36µM*,x,x,3.55µM*,u
CCNC(=O)c1ccc(NS(=O)(=O)c2ccc3[nH]c(=O)[nH]c3c2)cc1,3.55µM*,15.1µM*,x,x,2.24µM*,7.3µM*
CCOc1ccc(NC(=O)/C=C/c2ccccc2)c([N+](=O)[O-])c1,u,u,u,1.4%,25.4%,17.0%
CCOc1ccc2oc(C(=O)NNC(=O)c3ccccc3O)c(C)c2c1,16.2%,10.7µM*,x,x,20.7%,u
SMILES,Rab9 prom act,FLuc counter,SMN2 splice up,Luc counter,NPC1 promoter act,ELG1 genotox
O=C(NNC(=O)c1cc(-c2ccc(Cl)c(Cl)c2)nc2ccccc12)Nc1ccccc1,2.4%,6.75µM*,-8.1%,-3.0%,-0.8%,-11.9%
CCOC(=O)N1CCN(C(=O)c2ccc3c(c2)N(Cc2ccccc2F)C(=O)c2ccccc2S3(=O)=O)CC1,x,-0.4%,-1.8%,x,x,x
O=C(OCC(=O)N1CCCCCC1)c1ccccc1Br,1.78µM*,5.36µM*,x,x,2.24µM*,u
O=C(COc1ccc(F)cc1)Nc1ccc(S(=O)(=O)N(Cc2ccccc2)c2ccccc2)cc1,x,6.3%,x,x,x,x
Cc1ccc(NC(=O)Cn2cc3c(n2)CCCCC3)cc1,x,-6.4%,8.2%,x,x,x
O=C(Nc1ccc(N2CCOCC2)cc1)c1ccc([N+](=O)[O-])o1,1.58µM*,8.49µM*,x,x,1.41µM*,9.2µM*
CC(=O)N1CCC2(CC1)OC(=O)C(C)=C2C(=O)Nc1ccccc1C(F)(F)F,x,1.6%,x,x,x,x
C/C(=N/Oc1nc(C)cc(C)n1)c1ccc(Cl)cc1Cl,-0.9%,7.0%,-14.1%,0.9%,-1.0%,-0.6%
CC[n+]1ccc(/C=C/c2ccc(N(C)C)cc2)c2ccccc21,-60.9%,23.9µM*,x,u,-37.7%,-7.1%
CC(=O)Nc1cnc(NC(=O)c2cccc(F)c2)cc1C,2.82µM*,30.1µM*,11.2µM*,-19.8%,1.58µM*,14.6µM*
COc1cc(NC(=O)C2CCN(S(=O)(=O)c3ccc4c(c3)oc(=O)n4C)CC2)cc(OC)c1,x,-10.7%,-16.2%,x,x,x
N#Cc1cnc2nc(SCc3ccccc3)nn2c1,u,-16.7%,x,x,1.41µM*,u
O=[N+]([O-])c1ccccc1N/N=C/c1ccc2c(c1)OCO2,0.316µM*,0.477µM*,2.82µM*,u,0.501µM*,2.91µM*
Cn1cnc2cc(NCc3ccc(Cl)cc3)ccc21,0.891µM*,16.9µM*,x,x,2.51µM*,u
c1ccc(-c2nccc(-c3ccc4c(c3)OCO4)n2)cc1,u,19µM*,u,-3.2%,u,u
CC(=O)Cn1cnc2c(sc3nc(C)cc(C)c32)c1=O,24.1%,15.1µM*,x,x,26.7%,u
CCOc1ccc(C2C(C(=O)Nc3ccc(C)cc3C)=C(C)Nc3c(C(=O)Nc4ccc(C)cc4)cnn32)cc1OC (stereo not given),x,5.3%,x,x,x,x
CC(=O)OCC#CCSc1nnc(-c2cccc(Br)c2)o1,x,-13.4%,-7.8%,x,x,x
O=C(CCc1nnc(Cc2cccc(C(F)(F)F)c2)o1)NCC(F)(F)F,-3.2%,-9.9%,9.1%,-2.6%,-0.4%,6.4%
Cc1ccc(Cc2cnc(NC(=O)c3ccco3)s2)cc1,0.631µM*,0.849µM*,12.6µM*,-5.4%,0.631µM*,1.84µM*
COCCn1c(=O)c(-c2cccs2)nc2cnc(OCc3ccccc3)nc21,x,x,14.5%,-4.3%,x,x
Cc1cccc2c1cnn2C(=O)Nc1ccccc1Br,u,u,x,x,u,7.4%
CCCCN(C)CCCNC(=O)C1CCN(S(=O)(=O)CC)CC1,x,-0.5%,x,x,x,x
COc1ccc(C(=O)c2ccc(OC)c(N)c2)cc1N,-26.5%,u,35.8%,-6.0%,-13.9%,18.4µM*
CCn1c(SCC(=O)Nc2nccs2)nnc1-c1ccc(C)cc1,0.7%,-5.7%,-3.5%,0.1%,-1.6%,-2.7%
